High-throughput results: PubChem, National Center for Advancing Translational Sciences (NCATS)
Tau FP inhib: qHTS for Inhibitors of Tau Fibril Formation, Fluorescence Polarization; Microtubule-associated protein tau (Homo sapiens), P10636; K18 P301L tau heparin fibrillization, Alexa594 FP, 6 h; Potency, µM (highest dose often 57.7 µM), without a hit: at the highest dose activity, negative = inhibition, usual class: inhibitors; 280,000 compounds, 0.39% hits; note: nearly all actives have a fitted effect of over 55% in size
Target sequence (P10636 561-689 P618L limits assumed): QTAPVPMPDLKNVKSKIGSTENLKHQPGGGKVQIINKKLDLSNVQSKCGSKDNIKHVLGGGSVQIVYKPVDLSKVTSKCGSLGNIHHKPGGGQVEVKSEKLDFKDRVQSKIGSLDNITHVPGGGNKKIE
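K18 P301L tau (15 uM unlabeled/0.24 uM Alexa 594-labeled, final) + compound + heparin 20 uM final; 100 mM NaOAc pH 7; 6 hr 37 C; ThT 30 uM final added, 1 hr RT; FP ex 555/em 632 nm.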
Tau fibril ThT: qHTS for Inhibitors of Tau Fibril Formation, Thioflavin T Binding; Microtubule-associated protein tau (Homo sapiens), P10636; recombinant tau K18 P301L, heparin-induced fibrillization, ThT fluorescence; Potency, µM (doses to about 57.4 µM), for inactives: top-dose activity, negative = inhibition, usual class: inhibitors; 270,000 compounds, 2.1% hits; AID 1460, 2008; note: nearly all actives have a fitted effect of over 55% in size
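In this qHTS, human K18 P301L tau is incubated with compound and heparin for 6 hr at 37 C, and Thioflavin T fluorescence then reports fibril load.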
TexasRed fluor: Total Fluorescence Counterscreen for Inhibitors of the Interaction of Thyroid Hormone Receptor and Steroid Receptor Coregulator 2; TRb/SRC2 Texas Red total fluorescence interference; Potency, µM (series often up to 106 µM), without a hit: at the highest dose fluorescence change, negative = quenching; 280,000 compounds, 0.29% hits; AID 1479, 2009; active = well fitted curve in either direction with a large enough effect; inconclusive = small, poorly fitted or top-dose-only effect
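Human TRb ligand-binding domain at 0.6 uM with 20 nM Texas Red SRC2 peptide in Tris buffer containing 1 uM T3 and 5% DMSO, incubated with compound 5 h at ambient temperature. Total fluorescence (555/632 nm) calculated as parallel + 2 × perpendicular.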
RGS12 GoLoco inh: qHTS Assay for Inhibitors of RGS12 GoLoco Motif Activity (Red Fluorophore) | Guanine nucleotide-binding protein G(i) subunit alpha-1 (Homo sapiens), P63096 | Gai1:RGS12 GoLoco peptide FP, rhodamine, 10 min | Potency, µM (top dose mostly 61.6 µM), for inactives: top-dose activity, negative = inhibition, most hits filed as inhibitors | 230,000 compounds, 0.44% hits | AID 880, 2007; active = well fitted inhibition curve with a large enough effect, not every such curve was filed as active; inactive = no such curve, though single readings can be large or run the other way; note: nearly all actives have a fitted effect of over 30% in size
Tau fluor cs: Counterscreen qHTS for Inhibitors of Tau Fibril Formation, Fluorescence Polarization. tau K18 P301L Alexa594 fluorescence, heparin fibrillization. Potency, µM (doses to about 57.7 µM), without a hit: top-dose activity change, negative = decrease. 280,000 compounds, 0.93% hits; note: nearly all actives have a fitted effect of over 55% in size
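Human tau K18 P301L (15 uM unlabeled, 0.24 uM Alexa 594-labeled) in 100 mM sodium acetate pH 7 with 20 uM heparin, 6 hr at 37 C. ThT 30 uM added, 1 hr ambient; Alexa 594 FP and total fluorescence read at 555/632 nm.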
TRb SRC2 PPI: qHTS for Inhibitors of the Interaction of Thyroid Hormone Receptor and Steroid Receptor Coregulator 2; TRbeta-SRC2 peptide binding, fluorescence polarization; receptor liganded with 1 µM T3; Potency, µM (top dose mostly 106 µM), for the others: at the top dose activity change, negative = inhibition, hits mostly inhibitors; 280,000 compounds, 0.065% hits;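 note: plate controls were bound peptide for no effect and peptide without receptor for full effect; nearly all actives have a fitted effect of over 50% in size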
Target sequence (P10828 whole entry, looked up): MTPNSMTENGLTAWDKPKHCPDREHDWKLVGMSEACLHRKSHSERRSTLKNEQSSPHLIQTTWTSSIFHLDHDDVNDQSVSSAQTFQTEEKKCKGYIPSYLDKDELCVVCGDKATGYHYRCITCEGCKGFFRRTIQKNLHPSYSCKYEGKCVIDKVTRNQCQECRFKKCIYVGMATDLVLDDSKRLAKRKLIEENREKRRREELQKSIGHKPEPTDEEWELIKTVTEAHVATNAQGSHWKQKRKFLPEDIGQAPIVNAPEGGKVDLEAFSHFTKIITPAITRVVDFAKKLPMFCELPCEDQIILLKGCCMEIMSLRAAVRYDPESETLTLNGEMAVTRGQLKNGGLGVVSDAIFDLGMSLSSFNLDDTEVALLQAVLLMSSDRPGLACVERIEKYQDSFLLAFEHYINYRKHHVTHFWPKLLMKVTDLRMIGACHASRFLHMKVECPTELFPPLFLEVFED
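Fluorescence polarization of 20 nM Texas Red SRC2 peptide (20-aa NR interaction domain) bound to 0.6 uM human TRb ligand-binding domain, with 1 uM T3, after 5 hr at ambient temperature; inhibition seen as decreased polarization.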
Numbers without * were called inactive; ? = inconclusive; . = no result given; ! = not confirmed by another sample; [ ] = dose if it differs, or a comment. Rows were chosen to be rich in hits. Some 3.2% of all compounds tested hit in one or more screens of this group. Unless noted, calls come from the whole dose curve; as a rule, active = well fitted curve in the direction sought with a large enough effect; inconclusive = small, poorly fitted or top-dose-only effect, or another doubt; inactive = no such curve, though single readings can be large; an effect the other way counts as inactive or inconclusive. Unless noted, % is set by controls: 0 for no effect and ±100 for the full control effect; potency is the fitted concentration of half-maximal effect.

SMILES	Tau FP inhib	Tau fibril ThT	TexasRed fluor	RGS12 GoLoco inh	Tau fluor cs	TRb SRC2 PPI
COC(=O)NC(/C=C/c1ccccc1)C(C(C)=O)C(=O)OC (stereo unspecified)	4%	-5%	-2%	3%	-3%	8%
CCC[C@H]1C[C@H](C(=O)NC(C(C)Cl)C2O[C@@H](SC)C(OP(=O)(O)O)[C@@H](O)[C@@H]2O)N(C)C1 (stereo partly specified)	.	.	?	.	.	0%
c1ccc(Nc2ccccn2)cc1	7%	-8%	-6%	13%	-7%	6%
Cc1cccc(N=C2NC(=O)/C(=C/c3cccn3C)S2)c1	5%	7.9µM*	-2%	12%	-29%	0%
CCOC(=O)C1=C(C)NC(C)=C(C(=O)OCC)C1c1ccccc1C=CC(=O)OC(C)(C)C	.	.	-2%	0%	.	13%
COc1ccc(-c2noc(CSc3nnc(-c4ccncc4)n3-c3ccc(C)cc3)n2)cc1	-3%	?	-19%	.	-20%	7%
CCn1c2ccccc2c2cc(NC(=O)COC(=O)c3cc(S(N)(=O)=O)c(Cl)cc3Cl)ccc21	6%	?	-4%	8%	8.9µM*[quencher]	-1%
C=CCC(Nc1ccc(OC)cc1)(C(=O)OCC)c1ccccc1 (stereo unspecified)	0%	-4%	2%	2%	-2%	5%
COc1ccc(-c2nc(N)nc(C)c2Oc2ccccc2Br)c(O)c1	-6%	-13%	-5%	7%	18µM*[quencher]	-7%
Cc1[nH]c2ccccc2c1/C=N/Nc1cccc(C(=O)O)c1	-8%	13µM*	0%	23%	?	0%
CCCN1C(=O)/C(=C/c2nc3ccccc3c(=O)[nH]2)c2cc(C)ccc21	0%	14µM*	-2%	-8%	20µM*[quencher]	-1%
Cc1nc(Nc2ccc(F)cc2)nc(Nc2ccc(F)cc2)c1[N+](=O)[O-]	-6%	-5%	-1%	-14%	-19%	-11%
COc1cccc([C@@H]2Oc3ccc(Br)cc3C[C@H]2OC(=O)NCCc2ccc(OC)c(OC)c2)c1	8%	-5%	-2%	-2%	-7%	6%
O=S(=O)(O)c1cc(N=Nc2cccc3ccccc23)c(O)c2ncccc12	.	.	.	76%[14.2 µM]	.	.
CN1C(=O)C(N=Nc2ccccc2C(=O)O)N(C)C1=S (stereo unspecified)	-6%	4.5µM*	0%	3%	1%	-2%
CC(=O)Nc1ccc(Nc2ncc([N+](=O)[O-])c(Nc3ccc(NC(C)=O)cc3)n2)cc1	-7%	8.9µM*	-5%	2%	-30%	-17%
COc1cc(SC#N)ccc1N=Cc1c(C)[nH]n(-c2ccc(C)c(C)c2)c1=O	?	18µM*	-6%	1%	-19%	1%
CCc1ccc2[nH]c(O)c(N=Nc3nc(-c4ccccc4)cs3)c2c1	10%	4.5µM*	-2%	4%	?	0%
O=C(O)CCNS(=O)(=O)c1ccc2ccccc2c1	-3%	-10%	3%	-1%	-7%	-15%
C[C@@H]1C(=O)O[C@H]2[C@H](O)[C@@]34[C@H]5CC(C(C)(C)C)[C@]36[C@H](OC(=O)[C@H]6O)O[C@]4(C(=O)O5)[C@@]12O (stereo partly specified)	.	.	-2%	.	.	0%
CCCN1C(=O)C2(c3ccccc31)c1c(oc3ccccc3c1=O)C(=O)N2CCCOC(C)C (stereo unspecified)	-11%	-3%	-40%	.	-8%	-9%
Cc1ccc(NC(=O)Cn2c(C)cc(C)c(C#N)c2=O)c(Cl)c1	0%	-3%	0%	0%	-5%	-6%
COc1ccccc1NC(=O)Nc1ccc(-n2ccc(C(F)(F)F)n2)cc1	?	?	-1%	-8%	14µM*[quencher]	-4%
COc1cc2ncnc(Nc3cccc(Cl)c3)c2cc1OC	?	?	-14%	2µM*!	?	11%
COC(=O)C(C(C)C)N1CC(=O)c2ccccc2S1(=O)=O (stereo unspecified)	.	.	-1%	.	.	-7%
SMILES	Tau FP inhib	Tau fibril ThT	TexasRed fluor	RGS12 GoLoco inh	Tau fluor cs	TRb SRC2 PPI
C[C@@H]1CC[C@H]2C(=O)NC[C@@H](O)CN2[C@@H]1c1ccc(Br)cc1	-15%[11.6 µM]	-19%[11.5 µM]	1%[11.2 µM]	.	-23%[11.6 µM]	1%[11.2 µM]
COC(=O)C/C=C\[C@@H](C)[C@@H](/C=N\OC[C@@H](C)[C@H](OCc1ccccc1)C(C)C)OC	-3%[11.6 µM]	-3%[11.5 µM]	-6%[11.2 µM]	.	-7%[11.6 µM]	1%[11.2 µM]
O=C(O)c1ccc(Cl)c(S(=O)(=O)Nc2ccc3[nH]c(=O)[nH]c3c2)c1	?	14µM*	-11%	9%	?	-10%
Cc1ccc(C)c(/C=C/C(=O)c2ccccc(=O)c2O)c1	?	22µM*	-1%	14%	?	-3%
CCOC(=O)C1=C(CS(=O)(=O)c2ccc(OC)c(Cl)c2)NC(=O)NC1c1cccc(OC)c1 (stereo unspecified)	-6%	-9%	2%	.	-18%	-8%
CCOC(=O)C(C(=O)OCC)c1cc(Br)c2noc3c2c1C(=O)c1ccccc1-3	2.2µM*	1.1µM*	-9%	-21%	2.5µM*[quencher]	-5%
Nc1nc(NCc2ccco2)nc(Nc2ccccc2)c1[N+](=O)[O-]	-10%	0%	-6%	-4%	-13%	-6%
O=C(/C=C/c1cccs1)Nc1ccncc1	-2%	10%	-3%[53 µM]	13%	2%	-10%[53 µM]
CCn1c(CSc2nnc(-c3ccncc3)n2C)nc2cc(C(=O)O)ccc21	-8%	-20%	45µM*[fluorescent]	14µM*	-3%	40µM*
CSc1cccc(NC(=O)C2CCN(S(=O)(=O)c3ccc4[nH]c5c(c4c3)CCCCC5)CC2)c1	-5%	6%	-2%	.	?	-2%
CC(C)=CCCC1(C)C=Cc2c(c(C)cc3c2[nH]c2cc(O)ccc23)O1 (stereo unspecified)	?	28µM*	-2%	-3%	5µM*[quencher]	-2%
CCCCC1=CC2=CC(=O)C(C)(OC(=O)CCc3ccccc3)C(=O)C2=CO1 (stereo unspecified)	?	25µM*!	-1%	-35%	?	4%
CC(C)CC(=O)Nc1ncc([N+](=O)[O-])s1	-9%	.	-8%	5%	-12%	2%
CCCCN(CCCNC(=O)c1cc(Nc2ccc(OC)c(OC)c2)nc2ccccc12)Cc1ccccc1	15%	?	0%	.	13µM*[quencher]	2%
COc1cc(-c2ccc(N=C=O)c(OC)c2)ccc1N=C=O	.	.	-5%[201 µM]	0%	.	5%[201 µM]
CN(C)C(=O)c1ccc(-c2ccc3ncnc(NCCN4CCOCC4)c3c2)cc1	.	.	.	8%	.	.
S=C(NCc1ccc2c(c1)OCO2)Nc1ccc(-c2nc3ccccc3[nH]2)cc1	?	?	-3%	12%	13µM*[quencher]	-3%
